Source: the supplement of paper PMC10981050
Several values for one entry are separate records, joined by “and”; a condition that tells them apart may be missing. Equal entries are not always repeated. Structures can show the parent of a compound that is named as a salt.

How the values were obtained:
Assay in all cases: cell viability relative to vehicle control; higher = less cytotoxic
Details in all cases: 10 µM
[1] = tested on: K562
Method in brief: (§1)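 CRISPR-edited mutant clones and isogenic wild-type clones from four leukaemia lines were screened against Selleck bioactive, kinase and epigenetic probe libraries, with identity-inconsistent compounds excluded. Each compound was acoustically dispensed at a single 10 µM dose into 384-well plates holding 2000 cells in 50 µL medium per well. After 48 h the supernatant was removed and CellTiter-Glo luminescence was read. Viability was expressed as percent of the on-plate vehicle control and analysed in Genedata Screener.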

[2] = tested on: MARIMO
Method in brief: as §1

[3] = tested on: MOLM14
Method in brief: as §1

[4] = tested on: OCI-AML2
Method in brief: as §1

SMILES | cell viability ([1]; SRSF2 genotype: SRSF2 P95H/wt) | cell viability ([1]; SRSF2 genotype: SRSF2 wt/wt) [%] | cell viability ([2]; SRSF2 genotype: SRSF2 P95H/wt) [%] | cell viability ([2]; SRSF2 genotype: SRSF2 wt/wt) [%] | cell viability ([3]; SRSF2 genotype: SRSF2 P95H/wt) [%] | cell viability ([3]; SRSF2 genotype: SRSF2 wt/wt) [%] | cell viability ([4]; SRSF2 genotype: P95H/wt) [%] | cell viability ([4]; SRSF2 genotype: wt/wt) [%]
Cc1ccccc1C(C(=O)NC1CCCCC1)N(C(=O)Cn1ccnc1C)c1cccc(F)c1 (stereo unspecified) | 103% and 101% | 97.1 | 99.2 | 98.6 | 100 | 99.8 | 101 | 105
COC(=O)Nc1ccc(-c2nc(N3CCOCC3)c3cnn(C4CCN(C(=O)OC)CC4)c3n2)cc1 | 43.8% and 55.5% | 48.8 | 53.5 | 52 | 40.9 | 34.3 | 33.9 | 32.9
CO[C@H]1/C=C/O[C@@]2(C)Oc3c(C)c(O)c4c(O)c(cc(O)c4c3C2=O)NC(=O)/C(C)=C\C=C\[C@H](C)[C@H](O)[C@@H](C)[C@@H](O)[C@@H](C)[C@H](OC(C)=O)[C@@H]1C [Rifamycin sodium salt] | 35.1% and 16.3% | 13 | 4.5 | 7.05 | 0.49 | 0.44 | 0.38 | 0.42
CC(C)C(C)C(O)C(O)C(C)C1CCC2C3COC(=O)C4CC(O)C(O)CC4(C)C3CCC12C (stereo unspecified) [Brassinolide] | 98.5% and 94.6% | 99.3 | 107 | 115 | 95.8 | 103 | 120 | 103
COc1ccccc1OCC(O)CN1CCN(CC(=O)Nc2c(C)cccc2C)CC1 (stereo unspecified) [Ranolazine dihydrochloride] | 92.7% and 97.6% | 101 | 96.7 | 103 | 98.8 | 100 | 102 | 111
CN(c1ccccc1CNc1nc(Nc2ccc3c(c2)CC(=O)N3)ncc1C(F)(F)F)S(C)(=O)=O | 17% and 28.3% | 16.4 | 8.93 | 3.27 | 0.69 | 0.39 | 1.33 | 13.7
Clc1ccc(NN=C(c2ccccc2)c2ccccn2)nc1 | 17.9% and 15.3% | 20 | 3.72 | 0.76 | 1.65 | 0.71 | 5.44 | 3.14
CC1(C)C2CCC1(C)C(O)C2 (single isomer, unassigned; (-)) [(-)-Borneol] | 103% | 106 | 100 | 109 | 101 | 104 | 109 | 106
CC(=O)OC/C=C(/C)CCC=C(C)C [Neryl acetate] | 98.4% and 101% | 100 | 96.8 | 102 | 112 | 99.6 | 100 | 103
CCOCCn1c(N2CCCN(C)CC2)nc2ccccc21 [Emedastine] | 100% and 96.7% | 101 | 101 | 107 | 102 | 107 | 114 | 104
C=CC(=O)Nc1cccc(Nc2nc(Nc3ccc(OCCOC)cc3)ncc2F)c1 | 66.8% and 79.5% | 73.4 | 62.1 | 60.4 | 9.43 | 6.93 | 28.2 | 31.8
C=C1[C@H](CO)[C@@H](O)C[C@@H]1n1cnc2c(=O)[nH]c(N)nc21 [Entecavir hydrate] | 106% and 109% | 106 | 101 | 96.7 | 94.7 | 106 | 87.7 | 94.7
CN(C)c1ccc2nc3ccc(=[N+](C)C)cc-3sc2c1 [Methylene Blue] | 33.4% and 27.2% | 17.1 | 13.1 | 14.2 | 5.69 | 2.58 | 5.27 | 7.07
Fc1cc(-c2cccc3ncc(-c4cnn(C5CCNCC5)c4)nc23)cc(F)c1CN1CCOCC1 | 3.45% and 6.22% | 7.58 | 31.9 | 5.4 | 0.59 | 0.69 | 0.94 | 2.89
CC(C)[C@H]1C(=O)N[C@@H](CCCNC(=N)N)C(=O)NCC(=O)N[C@@H](CC(=O)O)C(=O)N[C@H](Cc2ccccc2)C(=O)N1C [Cilengitide trifluoroacetate] | 98.5% and 105% | 101 | 102 | 99.1 | 103 | 99.5 | 104 | 109
OC[C@H]1O[C@H](OC[C@H]2O[C@H](O[C@]3(CO)O[C@H](CO)[C@@H](O)[C@@H]3O)[C@H](O)[C@@H](O)[C@@H]2O)[C@H](O)[C@@H](O)[C@H]1O [D-(+)-Raffinose pentahydrate] | 114% and 103% | 118 | 104 | 103 | 112 | 113 | 104 | 103
O=C1CCc2c(ccc3ccccc23)O1 [Splitomicin] | 105% and 97% | 95.4 | 103 | 107 | 98.7 | 99.5 | 96.9 | 102
N[C@@H](CSCCB(O)O)C(=O)O [BEC Hydrochloride] | 105% and 101% | 96.8 | 99.4 | 114 | 101 | 104 | 109 | 111
C[C@H]1O[C@@H](O[C@H]2CC[C@@]3(C)[C@@H](CC[C@]4(C)[C@@H]3C=CC3=C5CC(C)(C)CC[C@]5(CO)[C@@H](O)C[C@]34C)[C@]2(C)CO)[C@H](O[C@@H]2O[C@H](CO)[C@@H](O)[C@H](O)[C@H]2O)[C@@H](O[C@@H]2O[C@H](CO)[C@@H](O)[C@H](O)[C@H]2O)[C@H]1O [Buddlejasaponin IVb] | 96.5% and 97% | 97.8 | 98.4 | 108 | 98.3 | 102 | 101 | 106
CC(C)NC(=O)COc1cccc(-c2nc(Nc3ccc4[nH]ncc4c3)c3ccccc3n2)c1 | 73.5% and 97.8% | 84.7 | 68.6 | 72.4 | 93.6 | 89.8 | 110 | 87.8
CN1CCN(C(=O)C=Cc2ccc([N+](=O)[O-])o2)CC1 | 43.9% and 54.3% | 65.3 | 65 | 72.4 | 40.7 | 35.7 | 24.7 | 42.6

SMILES | cell viability ([1]; SRSF2 genotype: SRSF2 P95H/wt) | cell viability ([1]; SRSF2 genotype: SRSF2 wt/wt) [%] | cell viability ([2]; SRSF2 genotype: SRSF2 P95H/wt) [%] | cell viability ([2]; SRSF2 genotype: SRSF2 wt/wt) [%] | cell viability ([3]; SRSF2 genotype: SRSF2 P95H/wt) [%] | cell viability ([3]; SRSF2 genotype: SRSF2 wt/wt) [%] | cell viability ([4]; SRSF2 genotype: P95H/wt) [%] | cell viability ([4]; SRSF2 genotype: wt/wt) [%]
CC(=O)OCC=Cc1ccccc1 [Cinnamyl acetate] | 98.4% and 95.9% | 104 | 99.4 | 95.9 | 101 | 102 | 101 | 111
CCc1cc2c(cc1N1CCC(N3CCOCC3)CC1)C(C)(C)c1[nH]c3cc(C#N)ccc3c1C2=O | 91.7% and 98.6% | 105 | 63.9 | 86.3 | 66.7 | 80.5 | 71.7 | 52.2
C/C=C(/C)C(=O)O[C@H]1c2cc(OC)c(OC)c(OC)c2-c2c(cc3c(c2OC)OCO3)C[C@H](C)[C@]1(C)O [Schisantherin B] | 98.1% and 96.8% | 93.7 | 93 | 94.1 | 82.8 | 92.6 | 97.1 | 97
CCCCC(=O)OCC(=O)[C@H]1[C@H](C)C[C@H]2[C@@H]3C[C@H](F)C4=CC(=O)C=C[C@]4(C)[C@@]3(F)[C@@H](O)C[C@@]21C [Diflucortolone valerate] | 96.5% and 92.7% | 104 | 95.1 | 98.2 | 92 | 96 | 99.4 | 118
CCc1cc(Nc2nc(-c3ccc(-n4cnc(C)c4)c(F)c3)cs2)c(C)cc1C | 96% and 99.5% | 91.5 | 93.8 | 101 | 96.6 | 93.9 | 94.2 | 91.9
O=C(c1ccc(Oc2ccccc2)cc1Cl)c1c[nH]c2ncnc(N[C@@H]3CC[C@@H](CO)OC3)c12 | 9.11% and 19% | 14.3 | 23.1 | 22.1 | 12.6 | 17 | 13.4 | 16.1
Nc1ncnc2c1c(-c1cnc3[nH]ccc3c1)nn2C1CCCC1 | 6.97% and 21.9% | 9.11 | 27.8 | 26.9 | 9.21 | 13.2 | 2.15 | 7.66
C/C=C(/C)C(=O)OC(C)(C)[C@@H]1Cc2c(ccc3ccc(=O)oc23)O1 [Columbianadin] | 99.8% and 97.1% | 99.2 | 87.8 | 86.5 | 102 | 98.4 | 72.8 | 77.5
Cc1cc2c(s1)Nc1ccccc1N=C2N1CCN(C)CC1 [Olanzapine (Zyprexa)] | 95.8% and 89.5% | 90.7 | 92.5 | 102 | 93.8 | 95.8 | 81.7 | 92.2
C[C@@H]1COCCN1c1cc(C2([S@](C)(=N)=O)CC2)nc(-c2cc[nH]c3nccc2-3)n1 | 15.9% and 23.3% | 15.3 | 19.2 | 20.1 | 11.1 | 5.99 | 10.6 | 12
NCCCNCCCCNCCCN [Spermine] | 104% and 102% | 104 | 103 | 111 | 100 | 103 | 101 | 106
O=C(O)c1cn(C2CC2)c2cc(Cl)c(F)cc2c1=O [Fluoroquinolonic Acid] | 108% and 104% | 108 | 97.5 | 101 | 104 | 110 | 104 | 110
CNC(=O)c1ccc(N2C(=S)N(c3cnc(C#N)c(C(F)(F)F)c3)C(=O)C23CCC3)cc1F | 98.6% and 98.8% | 103 | 104 | 110 | 98.4 | 109 | 96.2 | 88.1
C[C@H](CCC(=O)O)[C@H]1CC[C@H]2[C@@H]3CC[C@@H]4C[C@H](O)CC[C@]4(C)[C@H]3C[C@H](O)[C@]12C [Deoxycholic acid] | 94.9% and 86.4% | 87.3 | 93.7 | 103 | 94.7 | 95 | 94.5 | 93
CC#C[C@]1(O)CC[C@H]2[C@@H]3CCC4=CC(=O)CCC4=C3[C@@H](c3ccc(N(C)C)cc3)C[C@@]21C [Mifepristone (Mifeprex)] | 84.3% and 91.5% | 86.8 | 86.7 | 90.7 | 79.7 | 89.6 | 104 | 92.6
O=C(c1ccc(Cl)cc1)N(Cc1ccccc1)C1CCCCC1 | 86.1% and 92.9% | 92.3 | 75.2 | 84.1 | 78.1 | 94.6 | 72.5 | 81.8
CC1OC(OC2C(CO)OC(OCC3OC(OC(=O)C45CCC(C)(C)CC4C4=CCC6C7(C)CCC(OC8OCC(O)C(O)C8O)C(C)(CO)C7CCC6(C)C4(C)CC5)C(O)C(O)C3O)C(O)C2O)C(O)C(O)C1O (stereo unspecified) [Hederacoside D] | 98.3% and 104% | 101 | 95.7 | 103 | 105 | 99.3 | 97 | 103
C#Cc1cccc(Nc2ncnc3cc(OC)c(OCCCCCCC(=O)NO)cc23)c1 | 1.25% and 12.2% | 3.12 | 9.16 | 8.09 | 1.03 | 0.53 | 1.68 | 2.66
O=C(Nc1cc(Cl)cc2c1[nH]c1cnccc12)c1cccnc1 | 89% and 95.7% | 88.8 | 111 | 116 | 85.2 | 101 | 86.8 | 85.9
CCNC(=O)Nc1ccc(-c2nc3c(c(N4CCOC[C@@H]4C)n2)CCN(C2COC2)C3)cc1 | 40.5% and 42.9% | 39.5 | 61.5 | 53.6 | 37.4 | 28.8 | 36.3 | 33.7
CO[C@H]1C[C@@H]2CC[C@@H](C)[C@@](O)(O2)C(=O)C(=O)N2CCCC[C@H]2C(=O)O[C@H]([C@H](C)C[C@@H]2CC[C@H](n3cnnn3)[C@H](OC)C2)CC(=O)[C@H](C)/C=C(\C)[C@@H](O)[C@@H](OC)C(=O)[C@H](C)C[C@H](C)/C=C/C=C/C=C/1C [Zotarolimus (ABT-578)] | 67.9% and 74.2% | 66.1 | 77 | 76.9 | 60.8 | 56.5 | 64.2 | 61.1
